Measured values reported in PubChem BioAssay AID588850 (Sanford-Burnham Center for Chemical Genomics, 2011).
The whole screen tested about 360,000 compounds, of which about 3,100 (0.86%) were called active. The sample as a whole holds a higher share of actives than the screen did. Values without a mark were called inactive.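 Rule for the calls: active = at least 50% inhibition at 5 µM, scaled per plate between neutral and stimulator controls; inactive = the rest.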

Test: inhibitors of PAF-induced NF-kB signaling, primary screen, cell-based, GFP fluorescence, uHTS (AID 588850);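 note: PAF is a Pseudomonas aeruginosa culture filtrate used as stimulus; plate controls were PAF-stimulated DMSO wells for no effect and unstimulated DMSO wells for full effect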
Settings: KKLEB NF-kB-GFP reporter, GFP fluorescence overnight, at 5 µM, stronger effect = higher value

| SMILES | inhibition |
| --- | --- |
| N#CCCn1ncc2ccccc21 | -11.2% |
| OC[C@@H]1CN(Cc2ccc(Cl)cc2)C[C@H](n2cnc3c(NCc4ccncc4)ncnc32)O1 | -7.1% |
| O=C(OCc1ccccc1)N1CCC2CC1c1cc(N3CCN(S(=O)(=O)c4cc(Cl)cc(Cl)c4)CC3)ccc12 (stereo not drawn) | 10.1% |
| CN(CC(=O)Nc1ccc(Cl)c(C(F)(F)F)c1)C(=O)CCC(=O)c1ccccc1 | -0.4% |
| O=C(NCCCN1CCN(c2ccccc2F)CC1)C1CCC(=O)N1C1CCCCC1 (stereo not drawn) | -1.2% |
| CCc1cc(-c2nnn(CCC3COCCO3)c2CC)ccc1-c1cn(Cc2ccc3ccccc3c2)nn1 (stereo not drawn) | 19.3% |
| CCCCOc1ccc(C(=O)NCC(=O)OCC(=O)N2CCN(S(=O)(=O)c3ccc(C)cc3C)CC2)cc1 | -0.3% |
| CCc1ccc(N(CC)c2ncnc3nc[nH]c23)cc1 | 58.2% (active) |
| O=C(O)CSc1nccc2ccccc12 | -3.7% |
| CCNC(=O)CC1C(=O)N(c2ccc(F)cc2)C(=O)N1Cc1cccs1 (stereo not drawn) | -17.2% |
| O=C(Nc1nnc(Cc2ccc(Cl)cc2)s1)c1cccnc1 | 2.8% |
| CC(Oc1ccc2c(-c3ccccc3)cc(=O)oc2c1)C(=O)NC(Cc1c[nH]c2ccccc12)C(=O)O (stereo not drawn) | -11.2% |
| COCCn1c(C)cc(C(=O)CN2c3cccc4cccc(c34)S2(=O)=O)c1C | 18.2% |
| COc1ccc(N(CC(=O)N/N=C/c2cccc3c2OCCO3)S(=O)(=O)c2ccc(NC(C)=O)cc2)cc1 | -5.5% |
| CC(C)OC(=O)c1sc2nc3c(cc2c1N)C(=O)CCC3 | -15% |
| Cc1ccnc(NS(=O)(=O)c2ccc(NC(=O)c3ccc(S(=O)(=O)N(C)C)cc3)cc2)n1 | 2.1% |
| Clc1ccc(Cn2ncc3c(NCc4cccnc4)ncnc32)cc1 | -7.9% |
| CC(=O)c1ccc(NC(=O)C(C)N(C)CC(=O)Nc2ccccc2Cl)cc1 (stereo not drawn) | 2.6% |
| Cc1cc(NS(=O)(=O)c2ccccc2)no1 | -1.3% |
| CCC(=O)N1CCC(C)(C(=O)Nc2cc(OC)c(OC)c(OC)c2)C1 (stereo not drawn) | 13.9% |
| CCOC(=O)C1=CC[C@@H](c2ccncc2)N(S(=O)(=O)c2ccc(C)cc2)C1 | 2.5% |
| COc1ccccc1CC(NC(C)=O)C(=O)NC1CCN(C(=O)Nc2ccccc2Cl)CC1 (stereo not drawn) | 2.1% |
| O=C(Nc1cccc2ccccc12)NC1CC1 | -3.5% |
| Cc1nnc(NC(=O)CSc2nc(C3CCCCC3)nc3ccccc23)s1 | 22.6% |

| SMILES | inhibition |
| --- | --- |
| NC(=O)c1nsc(C(=O)N(CC(=O)NCc2ccc(F)cc2)Cc2ccco2)c1N | 6.2% |
| Cc1cccc(NC(=O)CSc2nnc(CCCCCNC(=O)OC(C)(C)C)o2)c1C | -6.7% |
| Cc1oc2c(F)c(F)c(F)c(F)c2c1S(=O)(=O)Nc1cccc(C(F)(F)F)c1 | 50.4% (active) |
| Cc1ccc(C(O)c2ncc(-c3ccccc3F)[nH]2)cc1F (stereo not drawn) | -1.5% |
| S=c1[nH]nc2c3c4c(sc3ncn12)CCCC4 | -4% |
| O=C(NNc1ccccc1Cl)C(O)(c1cccc(C(F)(F)F)c1)c1cccc(C(F)(F)F)c1 | 55.6% (active) |
| O=c1[nH]c(=S)[nH]c(O)c1/C=C1\C=Nc2ccccc21 | 69.3% (active) |
| Cc1nn(-c2ccccc2)c(C)c1/C=N/NC(=O)CSc1nc2ccccc2c(=O)n1-c1ccccc1 | 23.3% |
| O=c1c(/C=N/O)coc2ccc(Cl)cc12 | 0.9% |
| OCCCNc1nccc(-c2cc(Nc3cccc(Cl)c3)ncn2)n1 | 84.5% (active) |
| COc1ccc(-c2[nH]ncc2CN(C)Cc2cccnc2)c(F)c1 | 14.6% |
| CS(=O)(=O)N(CC(=O)Nc1ccc(F)cc1F)c1cccc([N+](=O)[O-])c1 | 10.1% |
| CN1c2ccc(C=O)c3c(C=O)ccc(c23)N(C)C1(C)C | 88% (active) |
| O=C(N/N=C/c1ccccn1)c1cccc(NC(=O)c2ccc(Cl)cc2)c1 | 8.6% |
| O=C1/C(=C\c2ccc([N+](=O)[O-])cc2)CS(=O)(=O)C/C1=C/c1ccc([N+](=O)[O-])cc1 | 98.2% (active) |
| COc1ccc(/C(N)=N/OC(=O)Cc2ccccc2)cc1 | -28% |
| NC1=CC(=O)C(=O)c2cccnc21 | 92.2% (active) |
| Nc1nonc1-n1nnc(C(=O)N/N=C/C2CCCCC2)c1-c1ccccc1 | 3.7% |
| COc1ccccc1NS(=O)(=O)c1ccc(C(=O)N2CCN(c3ccccc3O)CC2)cc1 | 6.4% |
| CC1Cn2c(nnc2-c2cccs2)S1 (stereo not drawn) | 9.9% |
| Cc1ccc(C)c(NC(CC(=O)c2ccccc2)C(=O)OCC(=O)c2cccs2)c1 (stereo not drawn) | -4.5% |
| COc1ccc(NC(=O)C2Cc3c(-c4ccc5c(c4)OCO5)ccnc3O2)cn1 (stereo not drawn) | 15.9% |
| O=S(=O)(c1cccc(C(F)(F)F)c1)N1c2ccccc2-n2cccc2C1c1cccnc1 (stereo not drawn) | 13.5% |
| CCOC(=O)C(C(=O)c1ccccc1)C(c1ccccc1)c1nccc2ccccc12 (stereo not drawn) | 50.6% (active) |
